Results filed as inconclusive are left out. Active and inactive are the calls of the source. How the source made its calls, unless noted: active means hit-call score of the fitted dose curve at least 0.9, where 1 is the maximum; inactive means score below 0.9.
What was measured:
[1] = biological target: Bile acid receptor (Homo sapiens) (UniProt Q96RI1); experiment: ATG_FXR_TRANS: Attagene TRANS-FACTORIAL HepG2 Assay for Farnesoid X Receptor (FXR) (AID 2282979; active means hit-call score of the fitted dose curve at least 0.9, where 1 is the maximum;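 further: hits raise reporter mRNA above DMSO so AC50 marks FXR activation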); conditions: HepG2 Attagene TRANS FXR-GAL4 reporter transcription
Outline: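 Chimeric FXR-GAL4 activity in transiently transfected human HepG2 liver cells is scored as induction of reporter mRNA after 24 h of dosing. Detection uses RT-PCR with fluorescent labelling and capillary electrophoresis, with DMSO serving as baseline.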

[2] = biological target: Oxysterols receptor LXR-alpha (Homo sapiens) (UniProt Q13133); experiment: ATG_LXRa_TRANS: Attagene TRANS-FACTORIAL HepG2 Assay for human Liver X Receptor alpha (LXRa) (AID 2282980; active means hit-call score of the fitted dose curve at least 0.9, where 1 is the maximum); conditions: HepG2 Attagene TRANS reporter, LXRa transactivation
Outline: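 Transient HepG2 transfectants, 24 h dosing, RT-PCR/CE mRNA reporter quantitation; gain-of-signal vs DMSO.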

[3] = ATG_M_06_TRANS: Attagene TRANS-FACTORIAL HepG2 Assay for M06 Transcription Factor (Internal Marker) (AID 2282983; active means hit-call score of the fitted dose curve at least 0.9, where 1 is the maximum); conditions: HepG2 Attagene TRANS M06 internal marker reporter
Outline: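 Human liver HepG2 cells bearing transiently transfected chimeric NR-GAL4 reporter units were treated with chemicals for 24 h. Total RNA was reverse-transcribed, reporter sequences amplified and labelled, then quantified by capillary electrophoresis. Activity was fitted upward relative to DMSO.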

[4] = biological target: Nuclear receptor subfamily 4 group A member 2 (Homo sapiens) (UniProt P43354); experiment: ATG_NURR1_TRANS: Attagene TRANS-FACTORIAL HepG2 Assay for human Nuclear Receptor Related Protein 1 (NURR1) (AID 2282985; active means hit-call score of the fitted dose curve at least 0.9, where 1 is the maximum); conditions: HepG2 Attagene TRANS reporter, mRNA readout
Outline: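 Chimeric NR-Gal4 fusion activity measured in HepG2 after 24 h treatment. Reporter transcripts detected by RT-PCR and capillary electrophoresis fluorescence; positive-direction curve fitting against DMSO.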

[5] = biological target: Transcriptional activator Myb (Homo sapiens) (UniProt P10242); experiment: ATG_Myb_CIS: Attagene CIS-FACTORIAL HepG2 Assay for human Myeloblastosis (Myb) Proto-Oncogene Transcription Factor (AID 2282986); conditions: HepG2 Attagene CIS-FACTORIAL Myb reporter transcription; actives raise or lower the signal
Outline: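 Fluorescence signals from capillary electrophoresis of RT-PCR-amplified reporter cDNA give the read-out. Cells: HepG2 transfected with multiple cis-regulated reporter units. Exposure lasts 24 hours; DMSO defines baseline for gain or loss of signal.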

[6] = biological target: Nuclear respiratory factor 1 (Homo sapiens) (UniProt Q16656); experiment: ATG_NRF1_CIS: Attagene CIS-FACTORIAL HepG2 Assay for human Nuclear Respiratory Factor 1 (NRF1) Orphan Gene (AID 2282987); conditions: HepG2 NRF1 cis-element reporter, Attagene multiplex; actives raise or lower the signal
Outline: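 Transcriptional reporter readout, one component of a 52-endpoint multiplexed HepG2 panel. Exposure 24 h; mRNA detected via RT-PCR and fluorescent capillary electrophoresis; fitting in both directions against DMSO.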

[7] = ATG_NFI_CIS: Attagene CIS-FACTORIAL HepG2 Assay for human Nuclear Factor I (NFI) (AID 2282989); conditions: HepG2 cis-regulatory reporter, NFI response element transcription; actives raise or lower the signal
Outline: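 Reporter transcription driven by endogenous transcription factors in HepG2 cells; 24 h treatment. Quantitation by labelled RT-PCR fragments on capillary electrophoresis, gain- or loss-of-signal relative to DMSO.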

[8] = ATG_NF_kB_CIS: Attagene CIS-FACTORIAL HepG2 Assay for human Nuclear Factor Kappa B (NF-kB) (AID 2282991); conditions: HepG2 Attagene cis-factorial NF-kB reporter mRNA; actives raise or lower the signal
Outline: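 HepG2, transient multi-reporter transfection, cis promoter elements (endogenous TFs). 24 h exposure. Total RNA → RT → PCR → 6-FAM label → HpaI → CE. Gain/loss vs DMSO.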

[9] = ATG_NRF2_ARE_CIS: Attagene CIS-FACTORIAL HepG2 Assay for human Nuclear Factor Erythroid 2 Related Factor 2 (NFR2) response to Antioxidant Response Elements (ARE) (AID 2282992); conditions: HepG2 Attagene ARE/NRF2 reporter, transcription factor activity; actives raise or lower the signal
Outline: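 Endogenous transcription factor activity read out as reporter transcript levels (RT-PCR plus capillary electrophoresis, fluorescence) in transiently transfected HepG2 cells. Measured at 24 h after dosing; gain or loss of signal fitted versus DMSO.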

[10] = biological target: Cellular tumor antigen p53 (Homo sapiens) (UniProt P04637); experiment: ATG_p53_CIS: Attagene CIS-FACTORIAL HepG2 Assay for human p53 Transcription Factor (AID 2282994); conditions: HepG2 p53 cis-element reporter, Attagene mRNA; actives raise or lower the signal
Outline: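 Endogenous p53 activity read in transiently transfected HepG2 from a cis-element-driven reporter transcript after 24 h exposure. RNA reverse-transcribed, PCR-amplified, fluorescently labelled and sized by capillary electrophoresis; gain or loss fitted against DMSO baseline.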

[11] = biological target: Oxysterols receptor LXR-beta (Homo sapiens) (UniProt P55055); experiment: ATG_LXRb_TRANS: Attagene TRANS-FACTORIAL HepG2 Assay for human Liver X Receptor beta (LXRb) (AID 2282981; active means hit-call score of the fitted dose curve at least 0.9, where 1 is the maximum); conditions: HepG2 Attagene TRANS GAL4-LXRb reporter, mRNA
Outline: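 Measures induction of a Gal4-driven reporter transcript in HepG2 cells expressing an exogenous LXRb-Gal4 fusion. Cells are exposed to compound for 24 h before RNA isolation and RT-PCR with capillary electrophoresis detection.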

[12] = biological target: Hepatocyte nuclear factor 4-alpha (Homo sapiens) (UniProt P41235); experiment: ATG_HNF4a_TRANS: Attagene TRANS-FACTORIAL HepG2 Assay for human Hepatocyte Nuclear Factor 4 alpha (HNF4a) (AID 2282982; active means hit-call score of the fitted dose curve at least 0.9, where 1 is the maximum); conditions: HepG2 HNF4a transactivation reporter, mRNA readout
Outline: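 In this trans-factorial format, a chimeric HNF4a-GAL4 fusion drives a GAL4-UAS reporter in transfected HepG2 liver cells. After 24 h treatment, reporter mRNA induction is measured by RT-PCR with capillary electrophoresis, relative to DMSO.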

[13] = biological target: Myc proto-oncogene protein (Homo sapiens) (UniProt P01106); experiment: ATG_Myc_CIS: Attagene CIS-FACTORIAL HepG2 Assay for human Myelocytomatosis (Myc) Proto-Oncogene Transcription Factor (AID 2282990); conditions: HepG2, Attagene cis-reporter transcription factor activity; actives raise or lower the signal
Outline: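 DMSO-normalised, bidirectionally fitted reporter mRNA signal. HepG2 cells transfected with cis reporter constructs, treated 24 h; transcripts detected by RT-PCR, 6-FAM primer extension and CE.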

[14] = ATG_Oct_MLP_CIS: Attagene CIS-FACTORIAL HepG2 Assay for human Octamer-Binding Transcription Factor (Oct) (AID 2282993); conditions: HepG2 Attagene cis-factorial Oct reporter, mRNA; actives raise or lower the signal
Outline: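 Transfected HepG2 cells, 24 h treatment. Reporter mRNA quantified by RT-PCR–capillary electrophoresis; bidirectional fitting against DMSO.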

[15] = ATG_M_32_TRANS: Attagene TRANS-FACTORIAL HepG2 Assay for M32 Transcription Factor (Internal Marker) (AID 2282984; active means hit-call score of the fitted dose curve at least 0.9, where 1 is the maximum;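 further: transcript level of a background control reporter unit measured by RT-PCR and capillary electrophoresis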); conditions: HepG2 Attagene TRANS M32 internal marker reporter
Outline: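 After 24 h dosing of transfected HepG2 cells, total RNA was reverse-transcribed, reporter sequences PCR-amplified, 6-FAM labelled by primer extension and HpaI-digested before capillary electrophoresis. Signal increase over DMSO was fitted.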

[16] = BSK_3C_TissueFactor: BioMAP Diversity Plus: 3C Assay for Tissue Factor Biomarker Activity (AID 2282997); conditions: BioMAP 3C HUVEC, tissue factor biomarker readout; actives raise or lower the signal
Outline: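 Cells used were primary human umbilical vein endothelial cells. They were dosed with chemical, and after 24 h Tissue Factor was quantified by ELISA. Curves were fitted bidirectionally with DMSO as baseline.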

[17] = BSK_3C_uPAR: BioMAP Diversity Plus: 3C Assay for Urokinase-type plasminogen activator receptor (uPAR) Biomarker Activity (AID 2282998); conditions: BioMAP 3C HUVEC, uPAR biomarker ELISA; actives raise or lower the signal
Outline: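 Readout: ELISA for surface uPAR. System: human umbilical vein endothelial primary cells, 24 h after chemical exposure. Analysis: bidirectional fit, DMSO baseline.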

[18] = BSK_3C_VCAM1: BioMAP Diversity Plus: 3C Assay for Vascular cell adhesion molecule 1 (VCAM1) Biomarker Activity (AID 2282999); conditions: BioMAP 3C HUVEC, VCAM1 ELISA, cytokine-stimulated; actives raise or lower the signal
Outline: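 Vascular primary endothelium (human umbilical vein) was exposed to chemicals and assayed 24 h later. VCAM-1 levels came from ELISA, with DMSO serving as baseline for bidirectional fitting.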

[19] = BSK_4H_Eotaxin3: BioMAP Diversity Plus: 4H Assay for Eotaxin 3 Biomarker Activity (AID 2283000); conditions: primary human endothelial cells (HUVEC); actives raise or lower the signal
Outline: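 Endothelial primary cells (human umbilical vein) exposed to compound for 24 h. ELISA detection of Eotaxin-3.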

Measured: AC50

Chain of Oxysterols receptor LXR-beta (Homo sapiens) (P55055 whole entry, looked up, the tested form may be a part): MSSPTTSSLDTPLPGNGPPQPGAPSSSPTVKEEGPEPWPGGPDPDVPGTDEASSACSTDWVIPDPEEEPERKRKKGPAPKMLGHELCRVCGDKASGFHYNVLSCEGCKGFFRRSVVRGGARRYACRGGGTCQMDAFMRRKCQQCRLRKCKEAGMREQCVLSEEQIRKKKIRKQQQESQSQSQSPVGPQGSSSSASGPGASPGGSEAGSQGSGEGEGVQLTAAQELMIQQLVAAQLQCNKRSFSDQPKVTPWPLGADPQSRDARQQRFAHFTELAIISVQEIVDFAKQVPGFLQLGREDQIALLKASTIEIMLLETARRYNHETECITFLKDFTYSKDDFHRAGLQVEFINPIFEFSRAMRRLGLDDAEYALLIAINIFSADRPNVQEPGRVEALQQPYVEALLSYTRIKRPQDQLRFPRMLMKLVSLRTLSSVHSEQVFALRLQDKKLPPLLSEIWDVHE
Chain of Oxysterols receptor LXR-alpha (Homo sapiens) (Q13133 whole entry, looked up): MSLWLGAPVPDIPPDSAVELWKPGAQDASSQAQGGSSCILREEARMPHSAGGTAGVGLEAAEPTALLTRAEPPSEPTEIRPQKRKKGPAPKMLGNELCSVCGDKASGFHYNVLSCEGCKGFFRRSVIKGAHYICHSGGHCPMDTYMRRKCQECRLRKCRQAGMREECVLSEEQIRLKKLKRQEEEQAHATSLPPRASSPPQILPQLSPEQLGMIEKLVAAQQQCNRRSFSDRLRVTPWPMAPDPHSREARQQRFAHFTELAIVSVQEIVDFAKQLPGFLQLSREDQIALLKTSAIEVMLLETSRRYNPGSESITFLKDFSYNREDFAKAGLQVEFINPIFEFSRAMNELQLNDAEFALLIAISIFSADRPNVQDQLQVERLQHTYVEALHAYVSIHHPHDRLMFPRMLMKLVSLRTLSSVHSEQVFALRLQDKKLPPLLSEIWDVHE
Chain of Myc proto-oncogene protein (Homo sapiens) (P01106 whole entry, looked up): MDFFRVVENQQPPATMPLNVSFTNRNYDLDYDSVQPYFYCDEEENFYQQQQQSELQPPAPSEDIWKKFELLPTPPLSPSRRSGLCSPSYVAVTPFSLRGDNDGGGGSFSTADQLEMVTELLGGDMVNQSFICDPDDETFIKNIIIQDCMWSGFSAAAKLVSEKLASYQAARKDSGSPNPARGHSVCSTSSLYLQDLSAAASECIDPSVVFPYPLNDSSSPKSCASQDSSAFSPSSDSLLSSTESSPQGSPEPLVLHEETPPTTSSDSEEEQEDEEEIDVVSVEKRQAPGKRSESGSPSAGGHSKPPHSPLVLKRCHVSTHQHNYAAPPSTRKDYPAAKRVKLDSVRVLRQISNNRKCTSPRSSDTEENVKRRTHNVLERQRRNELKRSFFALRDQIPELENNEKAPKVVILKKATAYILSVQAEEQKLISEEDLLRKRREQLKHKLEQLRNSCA
Chain of Cellular tumor antigen p53 (Homo sapiens) (P04637 whole entry, looked up): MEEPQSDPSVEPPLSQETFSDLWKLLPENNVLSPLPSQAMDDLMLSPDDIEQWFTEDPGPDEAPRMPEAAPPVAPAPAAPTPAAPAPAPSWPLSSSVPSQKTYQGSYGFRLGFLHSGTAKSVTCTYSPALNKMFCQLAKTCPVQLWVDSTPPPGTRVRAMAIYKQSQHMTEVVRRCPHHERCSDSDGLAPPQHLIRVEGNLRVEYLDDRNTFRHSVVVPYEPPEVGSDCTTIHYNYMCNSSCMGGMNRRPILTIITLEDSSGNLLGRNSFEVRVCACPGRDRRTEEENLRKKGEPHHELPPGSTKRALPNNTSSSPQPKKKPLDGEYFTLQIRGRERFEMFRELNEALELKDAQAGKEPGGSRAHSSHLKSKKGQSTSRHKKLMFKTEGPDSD
Chain of Nuclear respiratory factor 1 (Homo sapiens) (Q16656 whole entry, looked up): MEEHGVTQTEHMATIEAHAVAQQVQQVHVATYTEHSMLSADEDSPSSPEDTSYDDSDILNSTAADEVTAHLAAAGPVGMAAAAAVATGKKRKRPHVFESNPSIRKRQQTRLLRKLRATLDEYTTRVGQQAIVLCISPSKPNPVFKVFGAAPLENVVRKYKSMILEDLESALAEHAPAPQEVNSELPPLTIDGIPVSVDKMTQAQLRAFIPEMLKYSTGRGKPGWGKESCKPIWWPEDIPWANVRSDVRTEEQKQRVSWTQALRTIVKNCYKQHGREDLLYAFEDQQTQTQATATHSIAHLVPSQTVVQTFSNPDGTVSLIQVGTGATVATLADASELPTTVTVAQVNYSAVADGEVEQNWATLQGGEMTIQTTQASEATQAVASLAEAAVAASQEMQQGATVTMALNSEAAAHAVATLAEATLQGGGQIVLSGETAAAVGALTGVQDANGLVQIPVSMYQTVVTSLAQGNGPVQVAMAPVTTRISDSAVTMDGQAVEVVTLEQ
Chain of Transcriptional activator Myb (Homo sapiens) (P10242 whole entry, looked up): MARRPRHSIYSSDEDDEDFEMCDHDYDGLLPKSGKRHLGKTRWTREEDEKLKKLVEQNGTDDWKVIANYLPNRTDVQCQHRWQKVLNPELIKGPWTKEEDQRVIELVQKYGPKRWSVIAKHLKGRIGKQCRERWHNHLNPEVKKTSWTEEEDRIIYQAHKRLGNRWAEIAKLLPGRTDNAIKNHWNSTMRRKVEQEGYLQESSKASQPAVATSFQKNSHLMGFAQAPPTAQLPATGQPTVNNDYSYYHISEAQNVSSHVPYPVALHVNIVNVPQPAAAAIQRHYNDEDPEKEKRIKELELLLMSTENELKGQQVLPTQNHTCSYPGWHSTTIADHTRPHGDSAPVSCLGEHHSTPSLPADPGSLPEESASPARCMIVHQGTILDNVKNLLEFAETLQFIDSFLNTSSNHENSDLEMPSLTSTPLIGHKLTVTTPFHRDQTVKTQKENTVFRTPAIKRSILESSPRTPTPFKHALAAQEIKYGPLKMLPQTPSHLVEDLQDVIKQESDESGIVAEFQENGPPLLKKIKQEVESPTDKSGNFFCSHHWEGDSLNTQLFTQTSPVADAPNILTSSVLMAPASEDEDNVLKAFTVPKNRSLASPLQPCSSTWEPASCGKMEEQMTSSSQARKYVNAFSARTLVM
Chain of Hepatocyte nuclear factor 4-alpha (Homo sapiens) (P41235 whole entry, looked up, the tested form may be a part): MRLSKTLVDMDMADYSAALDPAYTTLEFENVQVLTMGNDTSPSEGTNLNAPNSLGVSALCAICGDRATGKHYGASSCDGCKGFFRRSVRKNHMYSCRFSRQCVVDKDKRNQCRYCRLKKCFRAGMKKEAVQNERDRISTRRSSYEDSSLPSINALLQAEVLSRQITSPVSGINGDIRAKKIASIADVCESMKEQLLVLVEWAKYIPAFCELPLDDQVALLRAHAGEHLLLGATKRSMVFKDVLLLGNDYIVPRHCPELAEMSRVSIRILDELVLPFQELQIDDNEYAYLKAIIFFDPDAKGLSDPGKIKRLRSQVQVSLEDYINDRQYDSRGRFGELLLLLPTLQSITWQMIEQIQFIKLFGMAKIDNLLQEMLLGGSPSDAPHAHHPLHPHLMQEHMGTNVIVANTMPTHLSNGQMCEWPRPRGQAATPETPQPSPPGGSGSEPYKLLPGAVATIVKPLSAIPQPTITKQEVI
Chain of Bile acid receptor (Homo sapiens) (Q96RI1 whole entry, looked up, the tested form may be a part): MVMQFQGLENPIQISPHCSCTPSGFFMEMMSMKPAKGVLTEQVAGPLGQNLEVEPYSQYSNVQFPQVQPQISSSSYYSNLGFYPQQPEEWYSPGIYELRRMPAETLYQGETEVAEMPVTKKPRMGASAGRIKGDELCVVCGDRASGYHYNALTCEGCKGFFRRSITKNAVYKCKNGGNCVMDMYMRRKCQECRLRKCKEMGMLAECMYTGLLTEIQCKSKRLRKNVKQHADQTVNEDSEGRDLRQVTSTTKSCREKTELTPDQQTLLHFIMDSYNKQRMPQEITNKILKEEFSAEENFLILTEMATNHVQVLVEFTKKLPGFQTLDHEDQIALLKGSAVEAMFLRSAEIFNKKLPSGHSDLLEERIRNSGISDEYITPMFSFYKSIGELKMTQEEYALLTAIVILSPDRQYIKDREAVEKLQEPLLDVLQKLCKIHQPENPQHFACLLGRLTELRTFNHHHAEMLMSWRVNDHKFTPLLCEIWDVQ
Chain of Nuclear receptor subfamily 4 group A member 2 (Homo sapiens) (P43354 whole entry, looked up, the tested form may be a part): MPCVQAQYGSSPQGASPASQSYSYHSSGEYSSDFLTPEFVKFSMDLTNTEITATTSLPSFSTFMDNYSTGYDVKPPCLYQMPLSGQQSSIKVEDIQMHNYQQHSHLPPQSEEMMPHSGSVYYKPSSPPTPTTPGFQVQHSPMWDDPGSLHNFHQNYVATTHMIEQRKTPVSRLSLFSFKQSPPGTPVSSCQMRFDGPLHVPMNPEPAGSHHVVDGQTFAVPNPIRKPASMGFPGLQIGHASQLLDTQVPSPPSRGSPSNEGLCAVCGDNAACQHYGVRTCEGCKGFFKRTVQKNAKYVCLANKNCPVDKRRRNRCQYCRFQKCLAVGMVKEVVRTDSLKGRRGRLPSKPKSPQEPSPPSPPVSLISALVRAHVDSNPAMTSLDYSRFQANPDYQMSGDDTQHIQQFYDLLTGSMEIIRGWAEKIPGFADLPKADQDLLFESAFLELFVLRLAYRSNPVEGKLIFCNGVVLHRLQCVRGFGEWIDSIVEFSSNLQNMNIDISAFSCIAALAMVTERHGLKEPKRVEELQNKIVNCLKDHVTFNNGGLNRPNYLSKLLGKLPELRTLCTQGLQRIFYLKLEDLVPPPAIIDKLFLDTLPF

O=C1CCCC=CCCCCCCCCCC1
active: [4] 26.5 µM | [9] 45.7 µM
inactive: [1] | [2] | [3] | [5] | [6] | [7] | [8] | [10]

O=C(O)CCCCCCCCC(=O)O
not listed: [4] | [5] | [15] | [16] | [17] | [18] | [19]
inactive: all other assays above

CC(C)(C)C1=CC(=O)C(C(C)(C)C)=CC1=O
active: [4] 74 µM | [13] 77.3 µM | [8] 50 µM | [9] 13.7 µM | [10] 30.5 µM
inactive: [1] | [2] | [11] | [3] | [5] | [6] | [7] | [14]

CN(C)CCOC(C)(c1ccccc1)c1ccccn1 (stereo unspecified)
not listed: [2] | [4] | [8] | [12] | [16] | [17] | [18] | [19]
inactive: all other assays above

OCCOCCN1CCN(C2=Nc3ccccc3Sc3ccccc32)CC1
active: [9] 176 µM | [10] 75.8 µM
not listed: [12] | [14] | [16] | [17] | [18] | [19]
inactive: all other assays above

COC(=O)Nc1ccc(Cl)c(Cl)c1
active: [4] 79.9 µM | [9] 100 µM
not listed: [2] | [8] | [16] | [17] | [18] | [19]
inactive: all other assays above

CCOC(=O)CCc1ccccc1
not listed: [2] | [3] | [12] | [16] | [17] | [18] | [19]
inactive: all other assays above

CCCCCCCCC=CCCCCCCCC1=NCCN1CCO
active: [7] 6.21 µM | [8] 26 µM | [10] 21 µM
inactive: [1] | [11] | [12] | [3] | [5] | [6] | [13] | [9] | [14]

Cc1ccc(N)c(S(=O)(=O)O)c1
not listed: [4] | [11] | [15] | [16] | [17] | [18] | [19]
inactive: all other assays above

CCC1(C)NC(=O)NC1=O (stereo unspecified)
not listed: [4] | [11] | [12] | [15] | [16] | [17] | [18] | [19]
inactive: all other assays above

CC(C)CC(C)CC(O)CC(C)C (stereo unspecified)
active: [9] 100 µM
not listed: [3] | [12] | [16] | [17] | [18] | [19]
inactive: all other assays above

c1ccc2[nH]cnc2c1
not listed: [3] | [11] | [14] | [16] | [17] | [18] | [19]
inactive: all other assays above

CC1CCC(C(C)C)C(O)C1 (stereo unspecified)
inactive: [1] | [11] | [3] | [4] | [5] | [6] | [7] | [8] | [9] | [14]

[Cl][Au]([Cl])[Cl]
active: [6] 147 µM | [9] 0.156 µM
not listed: [11] | [16] | [17] | [18] | [19]
inactive: all other assays above

Oc1ccc2cc(SSc3ccc4cc(O)ccc4c3)ccc2c1
active: [7] 34.1 µM | [9] 8.28 µM | [14] 39.9 µM
not listed: [4] | [10] | [16] | [17] | [18] | [19]
inactive: all other assays above

C=CC(=O)OCCCC
inactive: [2] | [11] | [15] | [7] | [13] | [9] | [14] | [10]

OCc1ccc(Cl)cc1Cl
inactive: [1] | [12] | [3] | [5] | [6] | [7] | [13] | [9] | [14] | [10]

C=Cc1ccc(C(C)(C)C)cc1
inactive: [1] | [4] | [5] | [6] | [7] | [13] | [8] | [9] | [14]

CCN(CCC#N)c1ccc(N=Nc2ccc([N+](=O)[O-])cc2)cc1
inactive: [1] | [3] | [15] | [6] | [7] | [13] | [8] | [14] | [10]
active: [9] 64.7 µM

Nc1c(S(=O)(=O)O)cc(Br)c2c1C(=O)c1ccccc1C2=O
active: [9] 73.8 µM
not listed: [1] | [10] | [12] | [16] | [17] | [18] | [19]
inactive: all other assays above

COc1ccc(CCN2CCC(Nc3nc4ccccc4n3Cc3ccc(F)cc3)CC2)cc1
active: [9] 1.99 µM | [17] 5 µM | [19] 5 µM
not listed: [2] | [11] | [12]
inactive: all other assays above

— PubChem BioAssay (EPA / NIEHS)
